Out of some 5,500 compounds screened, about 2,000 (36%) were called active. Another 18% or so got no clear call; they are omitted. No stated cut-off is given here; in the data, active means normalized growth mostly below about 0.91 (no sharp cut-off); inconclusive means no clear call, values can overlap the other calls; inactive means mostly above about 0.92. Some of the results follow.
Experiment: chemical genetic growth profiling, strain panel (AID 1159580);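 further: tested at 20 µM; growth read once vehicle control cultures reached saturation at 30 °C; 1 = growth at the plate median or of vehicle wells; lower values mean less growth of the strain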
Details: growth OD

Measured: normalized growth

COc1ccc(-c2cc(=O)c3ccccc3o2)cc1
inactive: S. cerevisiae deletion strains, locus YJR066W, strain TOR1, active compounds read low 0.873 | S. cerevisiae deletion strains, locus YLR113W, strain HOG1, active compounds read low 1.06 | S. cerevisiae deletion strains, locus YLR357W, strain rsc2, active compounds read low 1.03 | S. cerevisiae deletion strains, locus YLR370C, strain arc18, active compounds read low 0.922 | S. cerevisiae deletion strains, locus YMR125W, strain sto1, active compounds read low 0.932 | S. cerevisiae deletion strains, locus YNL183C, strain NPR1, active compounds read low 0.874 | S. cerevisiae deletion strains, locus YNL250W, strain rad50, active compounds read low 0.921 | S. cerevisiae deletion strains, locus YOL012C, strain htz1 0.926 | S. cerevisiae deletion strains, locus YOR231W, strain MKK1, active compounds read low 0.991 | S. cerevisiae deletion strains, locus YOR316C, strain cot1, active compounds read low 0.925 | S. cerevisiae deletion strains, locus YPL106C, strain sse1, active compounds read low 1.05 | S. cerevisiae deletion strains, locus YPL256C, strain CLN2, active compounds read low 1.02 | S. cerevisiae deletion strains, locus YPR141C, strain kar3, active compounds read low 0.94
active: S. cerevisiae deletion strains, locus YKL009W, strain mrt4, active compounds read low 0.824 | S. cerevisiae deletion strains, locus YKL068W, active compounds read low 0.93 | S. cerevisiae deletion strains, locus YKL085W, strain MDH1 (second series), active compounds read low 0.914 | S. cerevisiae deletion strains, locus YKL085W, strain MDH1, active compounds read low 0.914 | S. cerevisiae deletion strains, locus YKL160W, strain elf1, active compounds read low 0.742 | S. cerevisiae deletion strains, locus YKR001C, strain vps1, active compounds read low 0.354 | S. cerevisiae deletion strains, locus YKR026C, strain gcn3, active compounds read low 0.92 | S. cerevisiae deletion strains, locus YKR091W, strain srl3, active compounds read low 0.93 | S. cerevisiae deletion strains, locus YLL001W, strain dnm1, active compounds read low 0.763 | S. cerevisiae deletion strains, locus YLL026W, active compounds read low 0.9 | S. cerevisiae deletion strains, locus YLL041C, strain sdh2, active compounds read low 0.927 | S. cerevisiae deletion strains, locus YLR027C, strain aat2, active compounds read low 0.84 | S. cerevisiae deletion strains, locus YLR039C, strain RIC1, active compounds read low 0.405 | S. cerevisiae deletion strains, locus YLR058C, strain SHM2, active compounds read low 0.741 | S. cerevisiae deletion strains, locus YLR102C, strain apc9, active compounds read low 0.916 | S. cerevisiae deletion strains, locus YLR221C, strain rsa3, active compounds read low 0.749 | S. cerevisiae deletion strains, locus YLR258W, strain gsy2, active compounds read low 0.823 | S. cerevisiae deletion strains, locus YLR262C, strain YPT6 (second series), active compounds read low 0.538 | S. cerevisiae deletion strains, locus YLR262C, strain YPT6, active compounds read low 0.406 | S. cerevisiae deletion strains, locus YLR268W, strain sec22, active compounds read low 0.727 | S. cerevisiae deletion strains, locus YLR320W, strain mms22, active compounds read low 0.449 | S. cerevisiae deletion strains, locus YLR330W, strain CHS5, active compounds read low 0.659 | S. cerevisiae deletion strains, locus YLR342W, strain FKS1 (second series), active compounds read low 0.512 | S. cerevisiae deletion strains, locus YLR342W, strain FKS1, active compounds read low 0.861 | S. cerevisiae deletion strains, locus YLR371W, strain rom2, active compounds read low 0.834 | S. cerevisiae deletion strains, locus YLR384C, strain iki3, active compounds read low 0.916 | S. cerevisiae deletion strains, locus YLR418C, strain cdc73, active compounds read low 0.612 | S. cerevisiae deletion strains, locus YML016C, strain PPZ1, active compounds read low 0.89 | S. cerevisiae deletion strains, locus YML032C, strain rad52, active compounds read low 0.697 | S. cerevisiae deletion strains, locus YML120C, strain ndi1, active compounds read low 0.785 | S. cerevisiae deletion strains, locus YML124C, strain tub3, active compounds read low 0.922 | S. cerevisiae deletion strains, locus YMR058W, strain fet3, active compounds read low 0.804 | S. cerevisiae deletion strains, locus YMR078C, strain ctf18, active compounds read low 0.753 | S. cerevisiae deletion strains, locus YMR129W, active compounds read low 0.92 | S. cerevisiae deletion strains, locus YMR205C, strain PFK2, active compounds read low 0.668 | S. cerevisiae deletion strains, locus YMR223W, strain ubp8, active compounds read low 0.784 | S. cerevisiae deletion strains, locus YMR231W, strain pep5, active compounds read low 0.921 | S. cerevisiae deletion strains, locus YMR307W, strain GAS1, active compounds read low 0.397 | S. cerevisiae deletion strains, locus YNL067W, strain RPL9B, active compounds read low 0.688 | S. cerevisiae deletion strains, locus YNL071W, strain lat1, active compounds read low 0.48 | S. cerevisiae deletion strains, locus YNL153C, strain GIM3, active compounds read low 0.615 | S. cerevisiae deletion strains, locus YNL209W, strain ssb2, active compounds read low 0.873 | S. cerevisiae deletion strains, locus YNL233W, strain BNI4, active compounds read low 0.629 | S. cerevisiae deletion strains, locus YNL248C, strain rpa49, active compounds read low 0.833 | S. cerevisiae deletion strains, locus YNL271C, strain bni1, active compounds read low 0.884 | S. cerevisiae deletion strains, locus YNL298W, strain CLA4, active compounds read low 0.881 | S. cerevisiae deletion strains, locus YNL307C, strain MCK1, active compounds read low 0.136 | S. cerevisiae deletion strains, locus YNL322C, strain KRE1 (second series), active compounds read low 0.902 | S. cerevisiae deletion strains, locus YNL322C, strain KRE1, active compounds read low 0.792 | S. cerevisiae deletion strains, locus YNR049C, strain mso1, active compounds read low 0.914 | S. cerevisiae deletion strains, locus YNR052C, strain pop2, active compounds read low 0.853 | S. cerevisiae deletion strains, locus YOL147C, strain pex11, active compounds read low 0.819 | S. cerevisiae deletion strains, locus YOR001W, strain rrp6, active compounds read low 0.809 | S. cerevisiae deletion strains, locus YOR061W, strain CKA2, active compounds read low 0.851 | S. cerevisiae deletion strains, locus YOR069W, strain VPS5, active compounds read low 0.729 | S. cerevisiae deletion strains, locus YOR070C, strain gyp1, active compounds read low 0.818 | S. cerevisiae deletion strains, locus YOR080W, strain dia2, active compounds read low 0.906 | S. cerevisiae deletion strains, locus YOR083W, strain WHI5, active compounds read low 0.71 | S. cerevisiae deletion strains, locus YOR106W, strain vam3, active compounds read low 0.733 | S. cerevisiae deletion strains, locus YOR136W, strain idh2, active compounds read low 0.895 | S. cerevisiae deletion strains, locus YOR144C, strain elg1, active compounds read low 0.911 | S. cerevisiae deletion strains, locus YOR184W, strain ser1, active compounds read low 0.474 | S. cerevisiae deletion strains, locus YOR265W, strain rbl2, active compounds read low 0.879 | S. cerevisiae deletion strains, locus YOR270C, strain vph1, active compounds read low 0.328 | S. cerevisiae deletion strains, locus YOR290C, strain snf2, active compounds read low 0.689 | S. cerevisiae deletion strains, locus YPL051W, strain arl3, active compounds read low 0.674 | S. cerevisiae deletion strains, locus YPL078C, strain atp4, active compounds read low 0.695 | S. cerevisiae deletion strains, locus YPL240C, strain hsp82, active compounds read low 0.893 | S. cerevisiae deletion strains, locus YPL241C, strain CIN2, active compounds read low 0.839 | S. cerevisiae deletion strains, locus YPR119W, strain clb2, active compounds read low 0.93 | S. cerevisiae deletion strains, locus YPR163C, strain tif3, active compounds read low 0.543 | S. cerevisiae deletion strains, locus YPR167C, strain met16, active compounds read low 0.727 | S. cerevisiae deletion strains, strain wtn01, active compounds read low 0.816 | S. cerevisiae strains, strain wild type, active compounds read low 0.682

— PubChem BioAssay AID1159580 (chemical genetic matrix, 2015)
